# Screening results deposited in PubChem BioAssay by National Center for Advancing Translational Sciences (NCATS).
# Giardia kill = kills Giardia lamblia; Giardia lamblia trophozoite viability; activity change, % at 7.66 µM, hits read low; 0.15% of 340,000 active; in the data active means activity change below about -80%; inconclusive means between about -30% and that limit;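 further: parasites exposed to compound for two days anaerobically before the ATP read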
#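 Giardia lamblia trophozoites (100 cells/well) were incubated with compounds for 48 h at 37 deg C under anaerobic conditions. Viability was read as ATP content by one-step luminescence after 15-30 min at room temperature.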
# TDP1 block = TDP1 (human) enzyme inhibition; AID 485290; 0.28% of 350,000 active; Potency, µM (series often up to 130 µM), inactives show at the top dose activity change, negative = inhibition, actives largely listed as inhibitors; recombinant TDP1, AlphaScreen DNA substrate cleavage; further: potency means the concentration at half of the fitted maximal effect; nearly all actives have a fitted effect of over 40% in size
# Target sequence (Q9NUW8 whole entry, looked up): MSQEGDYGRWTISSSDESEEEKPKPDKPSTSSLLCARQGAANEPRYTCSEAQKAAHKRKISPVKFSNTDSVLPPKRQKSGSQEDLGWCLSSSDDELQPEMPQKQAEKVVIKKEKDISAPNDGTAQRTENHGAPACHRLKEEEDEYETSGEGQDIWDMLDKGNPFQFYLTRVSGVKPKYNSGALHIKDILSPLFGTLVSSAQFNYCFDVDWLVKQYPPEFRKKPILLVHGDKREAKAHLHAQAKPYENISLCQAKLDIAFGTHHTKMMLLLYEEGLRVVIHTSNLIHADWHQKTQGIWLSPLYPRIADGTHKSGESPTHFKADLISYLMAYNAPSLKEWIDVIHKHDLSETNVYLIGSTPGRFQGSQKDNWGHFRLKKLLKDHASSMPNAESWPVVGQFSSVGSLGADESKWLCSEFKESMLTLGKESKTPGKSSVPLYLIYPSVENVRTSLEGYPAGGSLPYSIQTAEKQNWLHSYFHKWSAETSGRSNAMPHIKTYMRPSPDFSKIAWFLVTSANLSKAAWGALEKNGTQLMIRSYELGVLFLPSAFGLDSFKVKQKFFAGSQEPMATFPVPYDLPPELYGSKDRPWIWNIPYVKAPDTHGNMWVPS
#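 Recombinant E. coli-expressed Tdp1 (1 nM) preincubated with compound 15 min at RT, then 5'-biotin/3'-phosphotyrosine-FITC DNA substrate (15 nM) added for 5 min. AlphaScreen beads (10 ug/ml) added, 10 min RT; tyrosine-FITC cleavage read as signal loss.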
# TDP1 cell CPT = growth inhibition of DT40 Tdp1-/-;hTDP1 cells with camptothecin (screen for TDP1 inhibitors) | 12% of 420,000 active | Potency, µM (series often up to 46.2 µM), for the others: at the top dose activity change, negative = growth inhibition, most hits filed as inhibitors | chicken DT40 Tdp1-/-;hTDP1 cells + 20 nM CPT, ATP luminescence, 48 h | AID 686979; further: potency means the concentration at half of the fitted maximal effect; nearly all actives have a fitted effect of over 55% in size
#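 Chicken DT40 Tdp1-/- cells stably complemented with human TDP1 were seeded at 400 cells/well in medium containing 20 nM camptothecin, exposed to pin-transferred compounds, and grown at 37 °C for at least 48 hr. Viability was read as ATP luminescence.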
# IL-1B inflam inh = blocks inflammasome-driven IL-1 beta release; THP-1 LPS/ATP IL-1B secretion, AlphaLISA, 16 h; active compounds read low; activity change, % at 57.5 µM; 4.7% of 360,000 active; AID 743279; in the data active means activity change below about -50%; inconclusive means mostly about -30% to -49%
#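 THP-1 cells pretreated 1 hr with compounds (up to 57.5 uM final), then stimulated with LPS (250 ng/mL final) plus ATP (1.25 mM final); secreted IL-1B measured by AlphaLISA after 16 hr, decreased signal indicating inhibition.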
# ELG1 DNA repair = inhibitors of ELG1-dependent DNA repair in HEK293T cells; HEK293T ELG1-luciferase reporter, luminescence, 16 h; DNA damage induced by 5-fluorouridine; 2.3% of 330,000 active; Potency, µM (highest dose often 46.1 µM), without a hit: top-dose activity change, negative = inhibition, hits mostly inhibitors; AID 504467; further: potency means the concentration at half of the fitted maximal effect; nearly all actives have a fitted effect of over 55% in size
#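 5-Fluorouridine DNA damage + compound/DMSO, 2,000 cells/well, 16 h, 37 °C/5% CO2. ONE-Glo, 30 min RT, luminescence. Readout = decrease in reporter signal.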
# DT40 TDP1 no CPT = qHTS for Inhibitors of human tyrosyl-DNA phosphodiesterase 1 (TDP1): qHTS in cells in absence of CPT; DT40 Tdp1-/- hTDP1 cells, no CPT, ATP luminescence, 48 h; Potency, µM (highest dose often 46.2 µM), inactives show top-dose activity change, negative = growth inhibition, hits mostly inhibitors; 15% of 420,000 active; AID 686978, 2013; further: potency means the concentration at half of the fitted maximal effect; nearly all actives have a fitted effect of over 55% in size
#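 Luminescent ATP content (CellTiter-Glo) served as the growth readout. Knockout chicken DT40 cells expressing human TDP1 were exposed to compounds without camptothecin for a minimum 48 hr at 37 °C.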
# * hit, by the source's call; ? = inconclusive; / = no result shown; [ ] = dose if it differs, or a comment. Shown are actives, neighbours in structure and some others; about 19% of the full set was active somewhere. Unless noted, the call rests on the fitted dose curve; in most records, active means well fitted curve in the direction sought with a large enough effect; inconclusive means small, poorly fitted or top-dose-only effect, or another doubt; inactive means no such curve, though single readings can be large; an effect the other way counts as inactive or inconclusive. On the % scale 0 is the no-effect control and ±100 the full control effect.
SMILES,Giardia kill,TDP1 block,TDP1 cell CPT,IL-1B inflam inh,ELG1 DNA repair,DT40 TDP1 no CPT
O=C(CSc1n[nH]c(-c2ccccc2Cl)n1)NCCc1ccccc1,/,5%,9.2µM*,/,/,21µM*
CN(C)CCCNC(=O)C(=O)NCC(c1ccc2c(c1)OCO2)N1CCOCC1 (stereo unspecified),/,4%,6%,/,/,-21%
CC(NC(=O)C(=O)N/N=C/c1ccccc1)c1ccccc1 (stereo unspecified),20,2%,-17%,27,-4%,-19%
O=C(CNc1cc(S(=O)(=O)N2CCOCC2)ccc1N1CCCC1)N1CCc2ccccc21,-7,7%,-24%,-16,?,?
CCOC(=O)C1Cn2c(nc3c(c2=O)C(C)(C)Cc2ccccc2-3)S1 (stereo unspecified),-9,-4%,-13%,-3,?,16µM*
CN(C)S(=O)(=O)c1ccc(NC(=O)COC(=O)CC2CC3CCC2C3)cc1 (stereo unspecified),-14,3%,-14%,0,9%,-2%
CCOC(=O)C1(C)CCN1C(=O)c1ccc2ccccc2c1 (stereo unspecified),/,/,?,18,/,?
NC(=O)C1CCN(c2oc(-c3cccs3)nc2S(=O)(=O)c2ccc(Cl)cc2)CC1,11,5%,11%,-55*,-7%,0%
Cc1ccc(C(=O)NCCc2nnc3n2CCN(Cc2ccc4ccccc4c2)CC3)c(C)c1,/,/,7%,/,/,?
COc1ccc(-n2c(SCC(=O)NCC3CCCO3)nc3n[nH]c(C)c3c2=N)cc1 (stereo unspecified),-12,-3%,?,-56*,2%,18µM*
CC1CCC(C#N)(N(C)C(=O)CSc2nnc(C3CC3)n2C2CC2)CC1 (stereo unspecified),-8,1%[56.1 µM],9%,10,?,15%
CCOc1ccc(NC(=S)N(CCN2CCOCC2)Cc2cc3cc4c(cc3[nH]c2=O)OCO4)cc1,3,5%,?,-3,21µM*,?
C=CCn1c(COc2ccccc2)nc2ccccc21,0,/,?,-13,?,23µM*
O=C(CCC1CCCCC1)NCCN1C2=NC[C@H](Cc3ccccc3)N2C[C@H]1Cc1ccc(O)cc1,-11,8%,21µM*,-24,0%,18µM*
CCc1cccc(C)c1NC(=S)NCCc1c(C)[nH]c2ccc(C)cc12,-14,11%,10µM*,53,-25%,21µM*
CCN(CC)c1nc(N)c2c(N)nc(OC)cc2c1C#N,-4,/,15µM*,-2,/,23µM*
O=C(O)c1ccc(CSc2nc3ccccc3c(=O)n2-c2ccccc2)cc1,?,/,-18%,-9,3%,-8%
O=C1C(Cl)=C(NCCCO)C(=O)c2ccccc21,?,-1%,23µM*,57,-13%,18µM*
Cc1nn2c(N3CCN(C)CC3)cc(C(C)(C)C)nc2c1-c1ccccc1,-19,3%,?,-87*,10%,?
CC1=C(C(=O)OCc2ccccc2)C(c2cccc([N+](=O)[O-])c2)NC(=O)N1C (stereo unspecified),6,8%,-9%,10,?,-2%
O=C1CC(O)(C(F)F)Oc2ccc3ccccc3c21 (stereo unspecified),-6,4%,-22%,15,16µM*,?
Cc1ccccc1-c1ccc2ncnc(NCCN3CCOCC3)c2c1,/,/,5.8µM*,/,/,7.3µM*
O=C(CSc1nc(-c2ccco2)cc(C(F)(F)F)n1)N1CCN(c2cccc(Cl)c2)CC1,-1,5%,?,-21,?,23µM*
NNc1nc2c(-c3cccc(C(F)(F)F)c3)nnn2c2ccccc12,-21,/,-119%,-12,?,-106%
COC(=O)[C@]1(Cc2ccccc2)N[C@H](c2ccc(-c3ccc(F)cc3)cc2)[C@@H]2C(=O)N(C)C(=O)[C@@H]21,-26,0%,18µM*,?,-29%,16µM*
SMILES,Giardia kill,TDP1 block,TDP1 cell CPT,IL-1B inflam inh,ELG1 DNA repair,DT40 TDP1 no CPT
CCOC(=O)N1CCN(CC(O)COc2ccccc2C(C)(C)C)CC1 (stereo unspecified),1,3%,?,1,-2%,18µM*
CN1CCCC(OC(=O)c2ccc(Cl)cc2)C1 (stereo unspecified),-13,6%,3%,-6,?,?
O=C(NCC1CC1)Nc1cccc(C(F)(F)F)c1,-12,/,-14%,-6,-1%,-29%
COc1ccc(-c2cn3c(C)c(C(=O)Nc4cc(NC(C)=O)ccc4OC)sc3n2)cc1,4,-1%[56.1 µM],13µM*,5,13%,9.2µM*
Cc1nc2c(-c3ccc(F)cc3)c(C)nn2c(C)c1CCC(=O)N1CCN(c2ccc(F)cc2)CC1,-25,6%,18µM*,-22,?,18µM*
CNc1ncnc2ccc(-c3ccccc3C)cc12,/,/,13µM*,/,/,23µM*
CC(/C=N\NC(=O)c1ccc(C)nc1)=C\c1ccccc1,-6,3%,0%,-8,28%,-14%
CCOC(=O)C1C(=O)C=C(/C=C/c2ccccc2)CC1c1ccc(Cl)cc1 (stereo unspecified),1,0%,29µM*,-26,7%,?
COc1ccccc1N1CCN(c2nc(CNC(=O)C3CC34CCCC4)nc3ccccc23)CC1 (stereo unspecified),/,/,-13%[9.04 µM],/,/,21µM*
O=C(NCCS(=O)(=O)N1CCN(c2ccccc2)CC1)C(c1ccccc1)c1ccccc1,/,-3%,?,/,/,?
CCCCN1C(=O)CN(C2CCCCC2)C(=O)C1c1ccc(OC(C)C)c(OC)c1 (stereo unspecified),/,13%,-24%,/,/,?
NCCC[C@@H](CC(=O)N[C@@H]1CCNC[C@H]1C(=O)N[C@H](CC(=O)N[C@@H](CCC(=O)O)CC(=O)O)Cc1ccccc1)NC(=O)C[C@H](CO)NC(=O)[C@@H]1CCCC[C@H]1N,/,3%,/,/,/,/
COc1ccc(C(=O)Nc2ccc(Cn3ccnc3)cc2)cc1OC,-4,/,21%,-14,?,-4%
CC(=O)c1c(C)[nH]c(C(=O)OC(C)C(=O)Nc2cc(S(=O)(=O)N3CCCCC3)ccc2Cl)c1C (stereo unspecified),-11,6%,?,54,?,?
CCCn1c(N)c(NCCN2CCOCC2)c(=O)[nH]c1=O,-9,2%,4%,11,10%,-2%
CNC(=O)c1cc2c(s1)-c1ccccc1CC2,13,0%,13%,-2,?,-3%
Cc1ccc(NC(=O)CCCn2c(=O)c3cccn3c3ccccc32)cc1C,/,0%,16µM*,/,/,12µM*
